Screens deposited in PubChem by National Center for Advancing Translational Sciences (NCATS).
The list is not random: actives were taken first. Their share in the collection is about 12%.
LASV entry inh: inhibitors of Lassa virus binding or cell entry; Lassa virus pseudotype entry inhibition, cell reporter; Potency, µM (highest dose often 37.9 µM), hits mostly inhibitors; 300,000 tested, 1.2% active; calls by dose curve; tested in HEK293 cells; also: nearly all actives have a fitted effect of over 50% in size
MARV entry inh: Marburg virus entry inhibition; Marburg virus pseudotyped entry inhibition, cell reporter; 300,000 tested, 1.8% active; Potency, µM (top dose mostly 37.8 µM), hits mostly inhibitors; calls by dose curve; tested in HEK293 cells
Shiga toxin inh: blocks Shiga toxin action in Vero cells. inhibition, % at 38.7 µM. 290,000 tested, 9.2% active. Vero cells, Shiga toxin protein synthesis inhibition reporter; in the data active = inhibition mostly above about 28%, no sharp cut-off; inactive = mostly below about 43%
CHX counter: counter-screen hit for Shiga toxin inhibitors, cycloheximide | 300,000 tested, 12% active | cell reporter, cycloheximide protein synthesis inhibition counterscreen | max response, %; in the data active = max response mostly above about 13%, no sharp cut-off; inactive = mostly below about 14%; also: read at 38.3 µM for the half of the compounds with a filed dose
Numbers stand for hits.

`CCCCNC(=S)N/N=C/c1cccc(OCC)c1O` gave LASV entry inh inactive, MARV entry inh inactive, Shiga toxin inh 30 and CHX counter inactive.
For CCOc1ccc(-n2nc3cc(C)c(NC(=O)c4cc(OCC)c(OCC)c(OCC)c4)cc3n2)cc1 the results were LASV entry inh inactive and MARV entry inh inactive.
Screening Cc1[nH]n(-c2ccccc2)c(=O)c1/C=N/NC(=O)c1ccccc1F returned Shiga toxin inh 64.1 and CHX counter 24.7.
`Cc1ccc2c(C(=O)CN3CCN(C(=O)c4ccco4)CC3)c(C)[nH]c2c1` gave LASV entry inh inactive, MARV entry inh inactive, Shiga toxin inh inactive and CHX counter inactive.
CC(=O)Oc1cccc(/C=C2\Sc3ccccc3C2=O)c1 was read as LASV entry inh inactive, MARV entry inh inactive, Shiga toxin inh 51 and CHX counter 28.
CCOC(=O)C1=C(Nc2ccc(Cl)cc2)OCC1=O was read as LASV entry inh inactive, MARV entry inh inactive, Shiga toxin inh inactive and CHX counter inactive.
For O=C(Nc1ccncc1)C1CCN(S(=O)(=O)c2c(Cl)cccc2Cl)CC1 the results were LASV entry inh inactive and MARV entry inh inactive.
CCCN(/C=N/c1sc2c(c1C#N)CCCCC2)CCC was read as LASV entry inh inactive, MARV entry inh inconclusive, Shiga toxin inh inactive and CHX counter inactive.
COc1ccc(-c2cc3ncc(C(C)=O)c(C)n3n2)cc1 was read as Shiga toxin inh 68.3 and CHX counter 27.8.
O=C(/C=C/c1ccccc1)Nc1cccnc1Oc1ccccc1F was read as LASV entry inh inconclusive, MARV entry inh inconclusive, Shiga toxin inh 76 and CHX counter 62.
CS(=O)(=O)c1ccccc1-c1nc(-c2ccc(C(F)(F)F)cc2)no1 was read as LASV entry inh inactive, MARV entry inh inactive, Shiga toxin inh 60 and CHX counter 21.
`c1ccc2oc(NC3=NCN(C4CCCCC4)CN3)nc2c1` gave LASV entry inh inactive, MARV entry inh inactive, Shiga toxin inh inactive and CHX counter 20.
For COc1c(Cl)cc(Cl)cc1/C=C/C(=O)c1ccc(NC(=O)c2cccs2)cc1 the results were LASV entry inh inconclusive, MARV entry inh 11µM, Shiga toxin inh 40 and CHX counter 30.
Screening CC1CCN(C(=O)Cn2nnc(-c3ccccc3)n2)CC1 returned Shiga toxin inh 82.5 and CHX counter 30.0.
For Cc1cccc(-n2nnc(C(=O)NCc3ccccc3)c2N)c1 the results were LASV entry inh inactive, MARV entry inh inconclusive, Shiga toxin inh inactive and CHX counter 12.
Screening Cc1ccc(Oc2cc(C)nc(-c3ccccc3O)n2)cc1 returned LASV entry inh inconclusive, MARV entry inh inactive, Shiga toxin inh inactive and CHX counter 36.6.
For COc1cc([C@@H]2C(C#N)=C(N)Oc3cc(C)n(CCN4CCOCC4)c(=O)c32)cc(OC)c1OC the results were MARV entry inh inactive.
CCN(CC)c1cnn(C/C(=N\OC)c2ccc(Cl)cc2)c(=O)c1Br was read as LASV entry inh inactive, MARV entry inh inconclusive, Shiga toxin inh inactive and CHX counter inactive.
Screening O=C(NNS(=O)(=O)c1ccc([N+](=O)[O-])cc1)c1ccc([N+](=O)[O-])cc1 returned LASV entry inh inactive, MARV entry inh inactive, Shiga toxin inh inactive and CHX counter inactive.
`Clc1ccc2c(NCc3ccccn3)ccnc2c1` gave Shiga toxin inh inactive and CHX counter inactive.
`O=C(C[n+]1cc(-c2ccc(Cl)cc2)n2c1CCCCC2)c1ccccc1` gave LASV entry inh inactive, MARV entry inh inactive, Shiga toxin inh 52 and CHX counter 26.
For Cc1cc(N(CCCl)CCCl)ccc1/C=N/N=C(\N)c1cnccn1 the results were LASV entry inh inconclusive and MARV entry inh 2.24µM.
For CC(=O)N1CCN(S(=O)(=O)c2cccc(C(=O)Nc3ccc4c(c3)CCC4)c2)CC1 the results were LASV entry inh inconclusive, MARV entry inh inconclusive, Shiga toxin inh inactive and CHX counter inactive.
COc1ccc(C(=O)NC2CCCCCC2)cc1S(=O)(=O)N1CCCC1 was read as LASV entry inh inactive, MARV entry inh inactive, Shiga toxin inh inactive and CHX counter inactive.
C[C@@H]1[C@@H](c2ccccc2)c2cc3ccccc3nc2-c2nc3ccccc3cc2[C@H]1C(=O)N1CCCC1 was read as LASV entry inh inconclusive and MARV entry inh inactive.
Fc1ccc(C(OCCN2CCCC2)c2ccc(F)cc2)cc1 was read as LASV entry inh inactive, MARV entry inh inconclusive, Shiga toxin inh inactive and CHX counter inactive.
CCc1ccc(NC(=S)N2CCCC2)cc1 was read as LASV entry inh inactive, MARV entry inh inactive, Shiga toxin inh 78.2 and CHX counter 36.4.
`CC1CCN(S(=O)(=O)c2cccc(C(=O)NCc3cccs3)c2)CC1` gave LASV entry inh inconclusive, MARV entry inh inactive, Shiga toxin inh inactive and CHX counter inactive.
Cc1cc(/C=N\NC(=O)COc2cccc3cccnc23)c(C)n1-c1ccccc1 was read as LASV entry inh inactive, MARV entry inh inconclusive, Shiga toxin inh 64 and CHX counter 31.
Screening COc1ccc(NC(=O)CN(C)CC(=O)Nc2cccc(F)c2)cc1Cl returned LASV entry inh inconclusive, MARV entry inh inconclusive, Shiga toxin inh inactive and CHX counter inactive.
`COCCCNC(=O)C[C@H]1C[C@H](C(=O)N2CCCCC2)[C@@]2(CCc3ccccc3)c3[nH]c4cc(CCC(=O)N(C)C)ccc4c3CCN2C1=O` gave MARV entry inh inactive.
Screening C/C(CC(=O)NCc1ccccc1Cl)=N/NC(=O)c1ccccn1 returned LASV entry inh inactive, MARV entry inh inconclusive, Shiga toxin inh 79 and CHX counter 25.
`Cn1c(CNC(=O)CSc2nc(-c3ccccc3F)nc3cc(=O)[nH]n23)nc2ccccc21` gave LASV entry inh inactive.
CC(=O)N1CCN(c2ccccc2NC(=O)COc2cc(C)cc(C)c2)CC1 was read as LASV entry inh inactive, MARV entry inh inactive, Shiga toxin inh inactive and CHX counter inactive.
O=C(Nc1cccc(NC(=O)c2nccc3ccccc23)c1)c1ccco1 was read as LASV entry inh inactive, MARV entry inh inactive, Shiga toxin inh 130 and CHX counter 45.
`COc1ccc(N=C2SCC(c3ccccc3)=NN2C)cc1` gave Shiga toxin inh inactive and CHX counter 28.9.
For O=C(Nc1ncc(Cc2ccccc2)s1)c1cccs1 the results were LASV entry inh inconclusive, MARV entry inh inconclusive, Shiga toxin inh 131.0 and CHX counter 58.8.
Screening Cc1ccc(Sc2ccc(N3CCCC(C(=O)Nc4ccc(Br)cc4)C3)nn2)cc1 (stereo unspecified) returned LASV entry inh 1.1µM and MARV entry inh inactive.
COc1cc(/C=C/C(=O)NC(=O)c2ccccc2O)ccc1O was read as Shiga toxin inh inactive and CHX counter inactive.
O=C(Nc1nc2c(s1)CCCC2)c1cc(-c2ccccc2)nc2ccccc12 was read as LASV entry inh inactive, MARV entry inh inactive, Shiga toxin inh inactive and CHX counter 14.
Cc1sc(NC(=O)c2ccco2)nc1-c1ccccc1 was read as LASV entry inh inconclusive, MARV entry inh inconclusive, Shiga toxin inh 103 and CHX counter 44.
Screening COc1cc(C)ccc1OCc1cc(C(=O)N2CCCCCC2)no1 returned Shiga toxin inh 63.9 and CHX counter 30.1.
